Rows were chosen to be rich in hits. Some 9.6% of all compounds tested hit in one or more screens of this group.
Autophagy HCS: modulators of autophagy. MEF GFP-LC3 puncta imaging; test concentration mostly 10 µM. calls only at 10 µM (by protocol). 190,000 compounds, 0.98% hits. AID 463193;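 active means percentage of spot-positive cells more than 3 SD above its plate mean, without a fluorescence outlier flag or 80% toxicity; inconclusive means no clear call, values can overlap the other calls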
HCT116 PTEN-null: suppresses growth of cells with PTEN deletion | HCT116 PTEN-null viability, CellTiter-Glo, 60 h; hits give low values | viability, % at 10 µM | 140,000 compounds, 1.2% hits | AID 827;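 active means viability at or below a set limit, 4 SD under the median of all tested compounds, cut at about 3.7% in these data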;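 further: PTEN knockout HCT116 line with beta catenin targeted HCT116 as companion control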
Insulin prom up: MIN6 insulin promoter up-regulation; MIN6 insulin promoter-GFP reporter, high-content imaging; hits give high values; 190,000 compounds, 0.3% hits; z-score at 5 µM;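 active means z-score above 3 at 5 µM with at least 500 cells counted in the well; inconclusive means wells under 500 cells, flagged as cytotoxic or low count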
INS promoter inh: TRM-6 insulin promoter activity inhibition. 130,000 compounds, 0.9% hits. TRM-6 cells (human fetal islet line), insulin promoter-eGFP reporter, imaging; reporter expression induced with tamoxifen. inhibition, % at 2 µM. AID 1273;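 active means inhibition above the mean plus 3 SD, with well images judged a real hit on visual review, cut at about 60% in these data, passing the limit was not always enough; inconclusive means inhibition over the cutoff but images rejected on review; inactive means inhibition not above the cutoff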
bCat KO growth: beta-catenin-lacking colon tumor cell growth suppression; HCT116 beta-catenin knockout viability, CellTiter-Glo, 60 h; hits give low values; viability, % at 10 µM; 140,000 compounds, 1.5% hits; AID 818;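 active means viability at or under a set limit, the compound median less 4 SD, cut at about 6% in these data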
Lmaj promast: inhibitors of Leishmania major promastigote growth | Leishmania major promastigotes, resazurin fluorescence viability | inhibition, % at 10 µM | 200,000 compounds, 9% hits; in the data active means inhibition above about 50%;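 further: promastigotes grown with compound for 44 hours at 28 °C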
Large screens that a line does not name were inactive.

Cc1cc(/C=N/NC(=O)c2cccc([N+](=O)[O-])c2)c(C)n1-c1ccccc1	none
O=C(NNC(=O)c1cc(-c2ccccc2)nc2ccccc12)Nc1cccc(Cl)c1	Lmaj promast 99.2
Cc1nn2c(C(F)(F)F)cc(-c3ccc(Cl)cc3)nc2c1C(=O)N1CCOCC1	INS promoter inh 79, Lmaj promast 92
CCC(NC(=O)NCc1ccc2c(c1)OCO2)(C(F)(F)F)C(F)(F)F	none
CCOC(=O)Cc1cc(-c2ccc(OC)cc2)nc2ccc3ccccc3c12	Lmaj promast 99
COc1ccc(N2C(=O)C(CC(N)=O)N(NC(=O)CCc3ccccc3)C2=O)cc1 (configuration not stated)	none (no result: HCT116 PTEN-null, INS promoter inh, bCat KO growth)
Cn1c(SCC(=O)N/N=C/c2ccccn2)nnc1-c1ccccc1	none (no result: Autophagy HCS, HCT116 PTEN-null, INS promoter inh, bCat KO growth, Lmaj promast)
O=c1c2c([nH]c3ccccc13)CCCC2	Lmaj promast 55
CCCN1C(=O)/C(=C/c2c(N3CCNC(=O)C3CC(=O)OC)nc3c(C)cccn3c2=O)SC1=S (configuration not stated)	Insulin prom up 6.5 (no result: Autophagy HCS, HCT116 PTEN-null, INS promoter inh, bCat KO growth, Lmaj promast)
COc1ccc(CCN2C(=S)N(C)C(=O)C2CC(=O)Nc2ccc(OC)cc2)cc1 (configuration not stated)	none (no result: HCT116 PTEN-null, Insulin prom up, bCat KO growth)
CCOc1ccc(S(=O)(=O)N(CC(=O)N2CCc3ccccc32)Cc2ccco2)cc1	none
CC(C)CNC(=O)NC(=O)COC(=O)C1CSC2(c3ccc(F)cc3)CCC(=O)N12 (configuration not stated)	none (no result: HCT116 PTEN-null, bCat KO growth)
CC(Cc1cccs1)NC(=O)Nc1ccccc1 (configuration not stated)	none (no result: INS promoter inh)
CCN(CC)S(=O)(=O)c1cc(C(=O)NC2=NCCS2)ccc1Cl	none
CN1CCN(c2ccc(NC(=O)CSc3ccccc3)cc2F)CC1	none
COc1ccc(Cn2nnnc2C(c2ccc(C)cc2)N2CCN(C3CCCC3)CC2)cc1 (configuration not stated)	none
CCOc1cccc(OCCOCCN(C)Cc2ccccc2)c1	Lmaj promast 79.5
O=C(CSc1nc2ccccc2[nH]1)Nc1ccc2c(c1)OCCO2	none
Cc1[nH]c2ccccc2c1CN1CCN(c2ccccn2)CC1	none (no result: Autophagy HCS, HCT116 PTEN-null, INS promoter inh, bCat KO growth, Lmaj promast)
Cc1cc(NC(=O)CCCn2nc([N+](=O)[O-])cc2C)no1	none (no result: HCT116 PTEN-null, INS promoter inh, bCat KO growth)
O=C(O)CCc1ccc(-c2ccc(Cl)cc2)o1	none
COc1ccccc1NC(=O)c1ccccc1S(=O)(=O)c1ccccc1[N+](=O)[O-]	none (no result: HCT116 PTEN-null, INS promoter inh, bCat KO growth)
COc1cccc(/C=N/NC(=O)c2cc3cc([N+](=O)[O-])ccc3s2)c1O	Lmaj promast 99.7
COCCCNC(=O)/C(C#N)=C/c1cccc(NC(=O)c2ccccc2Cl)c1	Lmaj promast 75
COc1ccc(Cl)cc1NC(=O)C(=O)NCc1ccncc1	none (no result: HCT116 PTEN-null, bCat KO growth)
CC(=O)Cn1c(N2CCC(Cc3ccccc3)CC2)nc2c1c(=O)[nH]c(=O)n2C	none (no result: INS promoter inh)
N#CCSCC(=O)Nc1ccc(F)cc1	none
N#CCSCC(=O)Nc1ccc(Br)cc1	none
Cc1cccc(C)c1OCc1nc2ccccc2c(=O)n1/N=C/c1c[nH]c2ccccc12	Lmaj promast 96 (no result: INS promoter inh)
O=C(Cc1ccccc1)Nc1ccccc1C(=O)Nc1ccccc1	Lmaj promast 65
N#CCSc1nc2c(cc1C#N)CCCC2	none
CC1CC(C)CN(C(=O)Cn2cc(C=O)c3ccccc32)C1 (configuration not stated)	none (no result: HCT116 PTEN-null, INS promoter inh, bCat KO growth)
CC(C)(C)NC(=O)C(c1cccs1)N(CC1CCCO1)C(=O)c1ccc(-c2ccccc2)[nH]1 (configuration not stated)	none
COc1ccc(CC2(CO)CCN(Cc3ccncc3)CC2)cc1	Lmaj promast 89 (no result: HCT116 PTEN-null, INS promoter inh, bCat KO growth)
Cc1ccc(Cl)c(OCCCCN(C)Cc2ccccc2)c1	Lmaj promast 90.6
CCCc1nc(NCc2ccccc2)c(C#N)c2c1CCCC2	none
O=C(Nc1ccc(NC(=O)c2ccc(S(=O)(=O)c3ccccc3)cc2)cc1)c1ccccc1	none
COc1ccc(C2C3=C(N=C4SCC(=O)N42)c2ccccc2CC3)cc1 (configuration not stated)	INS promoter inh 71
CC1CCCN(c2ccc(C(=O)NCc3ccco3)cc2[N+](=O)[O-])C1 (configuration not stated)	Lmaj promast 73
COc1cccc(C(=O)CN2CCN(S(=O)(=O)c3ccc(Br)cc3)CC2)c1	none
CS(=O)(=O)Nc1ccccc1C(=O)NCc1ccccc1Cl	none (no result: HCT116 PTEN-null, INS promoter inh, bCat KO growth)
COc1cc(CN2CCCC(C(=O)c3ccc4c5c(cccc35)CC4)C2)cc(OC)c1O (configuration not stated)	Lmaj promast 99 (no result: HCT116 PTEN-null, INS promoter inh, bCat KO growth)
CCNCC(=O)Nc1ccc(N2CCOCC2)cc1	Autophagy HCS active (no result: HCT116 PTEN-null, INS promoter inh, bCat KO growth)
CCCCC(=O)NC(c1ccccc1OC)c1ccc2cccnc2c1O (configuration not stated)	none (no result: Autophagy HCS, HCT116 PTEN-null, INS promoter inh, bCat KO growth, Lmaj promast)
O=C(Nc1ccc(Cl)c(Cl)c1)Nc1cc(S(=O)(=O)N2CCOCC2)ccc1N1CCCC1	Lmaj promast 68.7 (no result: Insulin prom up)
COc1ccc(N(CCCN2C(=O)c3cccc4cccc(c34)C2=O)C(=O)c2ccncc2)cc1	Lmaj promast 69 (no result: HCT116 PTEN-null, bCat KO growth)
Cc1cc(C(=O)N/N=C/c2ccc3c(c2)OCO3)c2ccccc2n1	none (no result: Autophagy HCS, HCT116 PTEN-null, INS promoter inh, bCat KO growth, Lmaj promast)
CC(c1nc2ccccc2c(=O)[nH]1)N(C)CCOc1ccc(Cl)cc1 (configuration not stated)	none (no result: Autophagy HCS, HCT116 PTEN-null, INS promoter inh, bCat KO growth, Lmaj promast)
CC(O)CN=c1cc(-c2ccccc2)oc2ccc(Cl)cc12 (configuration not stated)	bCat KO growth 5.7
CCOC(=O)N1CCN(C(=O)c2ccccc2NC(=O)c2ccc(OC)cc2)CC1	none (no result: Insulin prom up)
COC(=O)c1ccc(SCC(=O)N2CCC(C)CC2)c([N+](=O)[O-])c1	Lmaj promast 64
O=C(c1ccc(F)cc1)N(NC(=O)C(O)(c1ccccc1)c1ccccc1)c1ccccc1	Lmaj promast 66
Cc1cc(C)c[n+](C2=C([O-])c3ccccc3C(=O)/C2=N\S(=O)(=O)c2cccs2)c1	none
CCOC(=O)c1ccc2c(c1)N(CC)/C(=C\C=C1/SC(=S)N(CC)C1=O)N2CC	none (no result: HCT116 PTEN-null, Insulin prom up, bCat KO growth)
COc1ccc(C2C(C(=O)N3CCOCC3)CCC(=O)N2c2ccc(OC)cc2)cc1 (configuration not stated)	Insulin prom up 3.7 (no result: INS promoter inh)
Cc1cccc(-c2n[nH]c([N+](=O)[O-])n2)c1	none (no result: INS promoter inh)
c1ccc2c(NCC3CCCO3)nc(N3CCCCC3)nc2c1 (configuration not stated)	Lmaj promast 67 (no result: HCT116 PTEN-null, Insulin prom up, bCat KO growth)
FC(F)(F)COc1nc(N/N=C/c2cccnc2)nc(N2CCCCC2c2ccccn2)n1 (configuration not stated)	Lmaj promast 51.5 (no result: HCT116 PTEN-null, INS promoter inh, bCat KO growth)
CCc1ccc2c(c1)cc(CN(C(=S)Nc1ccccc1C)C1CC1)c1nnnn12	none (no result: INS promoter inh)
COc1ccc(CC(=O)NNC(=S)Nc2ccc(Br)cc2)cc1	none
COc1ccc(C(=O)NNc2ccccc2)cc1OC	Lmaj promast 56
O=S(=O)(N/N=C\C=C\c1ccccc1)c1ccc(Br)cc1	Lmaj promast 97 (no result: Insulin prom up)
OCCn1c(C(F)(F)F)nc2ccccc21	HCT116 PTEN-null 0.4, bCat KO growth 1.0 (no result: Insulin prom up)

Screening data from PubChem BioAssay.
